The structures appear in SMILES notation. About 2,400 (1.1%) of roughly 220,000 compounds were called active. This is one part of a sample in which actives are shown more often than they occur. Values without a mark were called inactive.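 How the source made its calls: active means inhibition above the campaign mean plus 3 SD over all tested compounds (cut at about 24% in these data); inactive means the rest.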

The assay is described as follows: reduced viability of JAK2V617F-dependent Ba/F3 cells, primary screen, JAK2V617F inhibitor project, cell-based, Ba/F3 EpoR-JAK2V617F, luminescence (AID 1446).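 Further: cytokine-independent growth of Ba/F3 cells driven by EpoR plus mutant JAK2; 0% = DMSO-treated cells and 100% = JAK inhibitor I control.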 The conditions noted are these: ATP luminescence, at 5.6 µM, hits give high values.
Take `Cc1cc([N+](=O)[O-])ccc1NC(=O)c1ccc(NC(=O)C(C)C)cc1`: the inhibition is 0.7%. As for `COc1ccccc1/C=N\Nc1cc(C)nc(-n2nc(C)cc2C)n1`, the inhibition was -2.19%.

With `C[n+]1ccc(/C=C/c2c[nH]c3ccccc23)cc1`, the inhibition is 88.5% (active).

With `Cc1cc(C)n(CC(O)CN(c2ccccc2)S(=O)(=O)c2ccc3ccccc3c2)n1` (configuration not stated), the inhibition was 0.98%. Turning to `Cc1cc(C)n(-c2cc(Oc3ccccc3)ncn2)n1`, the inhibition is 0.29%. The same measure for `Cc1ccc(-c2cc(=O)c3ccc(Cl)cc3[nH]2)cc1`: -3.39%; for `COc1ccc(CN(C)C(C)C(=O)NC2CCCc3ccccc32)cc1` (configuration not stated): 3.02%.

With `O=C(Oc1ccccc1Cl)c1ccc(N2CCOCC2)c([N+](=O)[O-])c1`, the inhibition was 0.46%. `CCN1/C(=C\c2ccc3ccccc3[n+]2CC)Sc2cc(C)ccc21`: the inhibition was 99.7% (active). The same measure for `Cc1nc(CNS(=O)(=O)c2cc([N+](=O)[O-])ccc2C)cs1`: 0.63%; for `Cc1ccc(S(=O)(=O)N(C)c2ccc(OCC(=O)NC3=NCCS3)cc2)cc1`: 4.42%; for `CCOc1ccc(S(=O)(=O)Nc2ccc(S(=O)(=O)Nc3cc(OC)ccc3OC)cc2)cc1`: 3.6%. The same measure for `Cc1noc(C)c1COc1cccc(C(=O)Nc2cccnc2)c1`: -0.6%.

For the compound `O=C(CNc1ccc(F)cc1F)NC(=O)NCc1ccco1`, the inhibition is 4.79%. The same measure for `CC(=O)Nc1ccc(/C(C)=N/NC(=O)CN(c2ccccc2Br)S(C)(=O)=O)cc1`: -0.87%. As for `Cc1ccc(-c2c[n+](CC(=O)Nc3ccccc3)c3n2CCC3)cc1`, the figure is -4.7%. As to `Cc1ncc([N+](=O)[O-])n1CCOC(=O)c1ccc(Br)cc1`, the inhibition was -1.79%. As for `c1ccc(-c2ccc3c(c2)NC(C2Nc4cc(-c5ccccc5)ccc4O2)O3)cc1` (configuration not stated), the figure is -3.19%; as for `Cc1nc(C(=O)N2CCCC(C(=O)c3ccc(Cl)cc3)C2)cs1` (configuration not stated), -2.53%. As for `COc1ccc(C(=O)NC(Cc2ccc(OC(=O)c3ccc(OC)cc3)cc2)C(=O)O)cc1` (configuration not stated), the figure is -2.6%; as for `CC(NC(=O)Nc1ccccc1)C(c1cccs1)N1CCN(c2ccccc2)CC1` (configuration not stated), -1.45%; as for `CCN(C(=O)COC(=O)c1cc(NS(=O)(=O)c2ccc(Cl)c([N+](=O)[O-])c2)ccc1O)C1CCCCC1`, -2.87%. As for `CCC(=O)Nc1ccc2c(c1)nc(CCN1CCN(C)CC1)n2C`, the inhibition is 0.28%.

Take `Cc1ccc(-c2cc(=O)c3ccc(F)cc3[nH]2)cc1`: the inhibition is -1.31%. The same measure for `O=C(Nc1ccccc1Cl)/C(Cl)=C(\Cl)S(=O)c1ccccc1` (configuration not stated): 102% (active); for `CN(Cc1nc2ccc(F)cc2[nH]1)Cc1nc(CC2CC2)no1`: -1.61%. The same measure for `COc1ccc(N=Nc2ccc(O)c(P(=O)(c3ccccc3)c3ccccc3)c2)cc1`: -0.59%. The same measure for `COCCn1c(SCC(=O)c2[nH]c(C)c(C(C)=O)c2C)nc2ccccc2c1=O`: 1.81%; for `CCOC(=O)N1CCN(S(=O)(=O)c2ccc(C(=O)Nc3ccc(F)cc3F)cc2)CC1`: 54.4% (active); for `Cc1cc(C)cc(OCC(=O)Nc2ccc(S(=O)(=O)Nc3ccccn3)cc2)c1`: -4.41%.

For the compound `Cc1ccc2nc(C)c3c(c2c1)N(c1ccccc1)CC3`, the inhibition is 19.9%. The same measure for `O=C(O)CS/C(=C\c1ccc(F)cc1)c1nc2ccccc2s1`: -2.1%.

In the case of `CC1CCCCN1S(=O)(=O)c1ccc(C(=O)Nc2nnc(-c3cccs3)o2)cc1` (configuration not stated), the inhibition is 36.5% (active). The same measure for `Nc1ncc(-c2cc3ccccc3oc2=O)s1`: 6.85%; for `CC(C)CNC(=O)COC(=O)/C=C/c1ccco1`: -3.59%. The same measure for `O=S(=O)(Nc1n[nH]c(C(F)(F)F)n1)c1ccccc1`: -3.72%; for `COCCOC(=O)C1=C(C)NC(=O)CC1c1cc2c(cc1Br)OCO2` (configuration not stated): 1.76%. As for `Cc1ccc(S(=O)(=O)C2(S(=O)(=O)c3ccc(C)cc3)CCCC2)cc1`, the figure is 30.1% (active).

As for `Cc1ccc2sc(NNC(=O)c3ccc4c(c3)OCCO4)nc2c1C`, the inhibition was -3.73%. The same measure for `CCC(C)C(=O)Nc1cc([N+](=O)[O-])ccc1Cl` (configuration not stated): -3.84%; for `O=C1CCCN1CCCNc1ncnc2c1[nH]c1ccccc12`: -3.47%; for `CC(=O)NCCc1nc2cc(NC(=O)c3ccccc3)ccc2n1C`: 3.36%. As for `CCN1/C(=C/c2ccc3ccc(C)cc3[n+]2CC)Sc2ccccc21`, the figure is 100% (active); as for `COc1ccc(N(C(=O)c2ccc(C)cc2)S(=O)(=O)c2cccs2)cc1`, 0.51%; as for `COc1ccc(C2C(C(C)=O)=C(O)C(=O)N2CCc2c[nH]c3ccccc23)cc1` (configuration not stated), -3.16%. As for `C/C(CC(C)C)=N\Oc1nc(C)cc(C)n1`, the figure is -2.21%; as for `Cc1cc(C(=O)CCl)c(C)n1CC1COc2ccccc2O1` (configuration not stated), 2.03%. Take `O=C(Cc1ccccc1)Nc1c(Cl)ccc2nsnc12`: the inhibition is -3.82%.

`COc1ccc(N2CCN(Cc3cc(=O)oc4ccc5ccccc5c34)CC2)cc1`: the inhibition is 0.19%. As for `CCCC(=O)Nc1nc2ccc(NC(=O)c3c(F)c(F)c(OC)c(F)c3F)cc2s1`, the figure is 81.8% (active); as for `COc1ccc(NS(=O)(=O)c2ccc(NC(=O)c3ccc(N(C)S(C)(=O)=O)cc3)cc2)cc1`, 22.6%. Consider `O=C1/C(=C\c2ccsc2)NC(=S)N1c1ccccc1`, for which the inhibition was -2.32%. The same measure for `C/C(=N/NC(=O)CN1CCN(S(=O)(=O)c2ccc(Br)cc2)CC1)c1ccncc1`: -1.23%; for `Cc1onc(NC(=O)c2ccc([N+](=O)[O-])o2)c1Br`: 2.15%. The same measure for `O=[N+]([O-])c1cccc(Nc2c3ccccc3nc3ccccc23)c1`: -2.83%; for `Clc1ccc(C[n+]2cc(-c3ccc(Cl)cc3)n3c2CCC3)cc1`: 50.1% (active).

Regarding `CCCN(CCC)S(=O)(=O)c1ccc(C(=O)NNC(=O)c2cc(OC)c(OC)c(OC)c2)cc1`, the inhibition is -3.01%. The same measure for `CC1(C)CC(=O)C=C(N2CCCC2)C1`: -0.55%; for `O=C(NNC(=O)c1csc(-c2cccnc2)n1)Nc1ccc(Cl)cc1`: -0.26%.

On to `CN(NC(=O)c1ccccc1F)c1nc(C(F)(F)F)nc2ccccc12`, for which the inhibition is 73.2% (active).

Consider `CCN(CC)c1ccc(/C=N/NC(=O)c2cnccn2)c(O)c1`, for which the inhibition is 56.2% (active).

`COc1ccc2nc(/N=C(\N)NC(=O)Nc3ccccc3)nc(C)c2c1`: the inhibition is 30.8% (active).

A word on the inhibition: it is the change of the read-out against control, counted positive when it falls.

The values above are taken from PubChem BioAssay AID1446 (The Scripps Research Institute Molecular Screening Center, 2008).
